Experimental findings from PubChem BioAssay are described below.

Test [1] deals with Plasmodium falciparum Sir2 (PF13_0152, Sir2A). The experiment in a line: Plasmodium falciparum Sir2A binding compounds – biochemical, small-molecule microarray, 635 nm fluorescence, primary screen (AID 1098).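 Further: score merges spot fluorescence intensity with its signal-to-noise ratio.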 The settings on record: fluorescence 635 nm, higher = more signal.
Test [2] in a line: probe aDKK1 binding to arrayed compounds – biochemical, biotinylated probe, 635/667 nm fluorescence, primary screen (AID 1099).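 Further: score merges 667nm spot fluorescence with signal to noise across triplicate slides.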 The settings on record: small-molecule microarray, higher = more signal.
A short description of test [3]: probe aCHRDL2 binding to arrayed compounds – biochemical, biotinylated probe, 635/667 nm fluorescence, primary screen (AID 1100). Conditions: small-molecule microarray, higher = more signal.
The nature of test [4]: change in splice reporter luminescence, either direction, cell-based, HEK293, spliceosome inhibition project, primary screen (AID 1101).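 Further: HEK293 cells carrying a splicing-competent luciferase reporter gene; test concentration not given here.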 The settings on record: HEK293 splicing luciferase reporter, 24 h, higher = more signal, called active from +8 up or from −8 down. For orientation: Reporter assays use an easily measured gene product as a stand-in for the process of interest.

Test [5] concerns the target Fibroblast growth factor 10 (Homo sapiens) (UniProt O15520). In words: compounds binding fibroblast growth factor 10 – biochemical, small-molecule microarray, 635 nm fluorescence, primary screen (AID 1102). The settings on record: FGF10 binding, fluorescence 635 nm, higher = more signal.
Test [6] has as its system glycogen synthase kinase-3 (GSK3A per assay name; protocol says GSK3B). The experiment in a line: compounds binding glycogen synthase kinase-3 – biochemical, small-molecule microarray, 635 nm fluorescence, GSK3A, primary screen (AID 1103). Further: the record names both GSK3A and GSK3B. Conditions: fluorescence 635 nm, higher = more signal.
Test [7] addresses Epidermal growth factor receptor (Homo sapiens) (UniProt P00533). The experiment in a line: compounds binding epidermal growth factor receptor – biochemical, small-molecule microarray, 635 nm fluorescence, primary screen (AID 1104).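 Further: score merges 667 nm emission intensity with spot signal to noise over triplicate slides.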 The settings on record: EGFR binding, higher = more signal.
Test [8] addresses Follistatin-related protein 3 (Homo sapiens) (UniProt O95633). The experiment in a line: compounds binding follistatin-related protein 3 – biochemical, small-molecule microarray, 635 nm fluorescence, primary screen (AID 1105).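 Further: score merges emission near 667 nm and signal to noise per printed spot across three slides.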 Conditions: FSTL3 binding, higher = more signal.
The target of test [9] is Dickkopf-related protein 1 (Homo sapiens) (UniProt O94907). The experiment in a line: small molecules binding DKK1 protein – biochemical, small-molecule microarray, 635 nm fluorescence scan, primary screen (AID 1106).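 Further: score merges emission near 667 nm with signal to noise over three replicate slides.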 Conditions: higher = more signal.
Chain of Dickkopf-related protein 1 (Homo sapiens) (O94907 whole entry, looked up): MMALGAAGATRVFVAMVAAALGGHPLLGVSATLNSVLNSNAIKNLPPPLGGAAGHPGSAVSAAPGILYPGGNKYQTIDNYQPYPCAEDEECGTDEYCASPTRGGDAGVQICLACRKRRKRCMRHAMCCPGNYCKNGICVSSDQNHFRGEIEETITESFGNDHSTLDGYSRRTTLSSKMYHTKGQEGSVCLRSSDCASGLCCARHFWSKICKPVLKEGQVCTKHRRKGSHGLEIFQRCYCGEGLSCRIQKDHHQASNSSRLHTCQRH
In test [10] the test system is Inhibin beta A chain (activin A). In words: small molecules binding activin A – biochemical, small-molecule microarray, 635 nm fluorescence scan, primary screen (AID 1107).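 Further: mouse activin A protein probed at 4.33 µg/mL on printed slides; score merges bound-protein fluorescence near 667 nm with spot signal-to-noise.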 Conditions: INHBA, higher = more signal.
Test [11] relates to Human papillomavirus type 1a protein E7 (residues 44-93). In words: small molecules binding HPV E7 44-93 – biochemical, small-molecule microarray, residues 44-93, 635 nm fluorescence, primary screen (AID 1108).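 Further: E7 fragment applied at 1 µg/mL in TBST for 1 h at 4 C; score combines spot fluorescence with its signal to noise ratio.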 The settings on record: fluorescence 635 nm, higher = more signal.
Test [12] in a line: hepatitis C replication reporter changes, two-sided – Huh7 cells, luciferase reporter, HCV replication inhibitor project, primary screen (AID 1109).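 Further: huh7 hepatoma cells harbouring a luciferase neomycin HCV replicon reporter; luciferase luminescence as measure of HCV replicon replication; test concentration not given here.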 The settings on record: Huh7 HCV replicon luciferase reporter, 48 h; higher = more signal.
Test [13] deals with Left-right determination factor 2 (Homo sapiens) (UniProt O00292). The experiment in a line: small molecules binding LEFTY2 protein – biochemical, small-molecule microarray, 635 nm fluorescence scan, primary screen (AID 1110). Conditions: higher = more signal.
Chain of Left-right determination factor 2 (Homo sapiens) (O00292 whole entry, looked up): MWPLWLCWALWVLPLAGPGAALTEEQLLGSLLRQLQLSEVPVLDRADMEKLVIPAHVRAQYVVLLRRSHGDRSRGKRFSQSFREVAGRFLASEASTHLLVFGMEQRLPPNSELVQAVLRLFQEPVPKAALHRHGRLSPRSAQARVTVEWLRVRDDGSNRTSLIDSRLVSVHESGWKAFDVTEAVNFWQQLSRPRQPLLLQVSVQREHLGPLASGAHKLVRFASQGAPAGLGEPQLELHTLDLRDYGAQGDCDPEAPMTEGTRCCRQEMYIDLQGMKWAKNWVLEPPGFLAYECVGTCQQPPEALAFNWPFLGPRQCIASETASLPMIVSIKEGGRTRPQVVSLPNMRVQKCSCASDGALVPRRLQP
Test [14] has as its target Calmodulin-1 (Homo sapiens) (UniProt P0DP23). The experiment in a line: small molecules binding calmodulin-1 with EGTA – biochemical, small-molecule microarray, Cy5-labelled CALM1, profiling panel (AID 1111).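 Further: labelled calmodulin applied in Tris saline Tween buffer holding calcium plus EGTA and DTT.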 The settings on record: Cy5-CALM1 binding fluorescence, higher = more signal.
For test [15] the target is unchanged. In words: small molecules binding Ca-loaded calmodulin-1 – biochemical, small-molecule microarray, Cy5-labelled CALM1, plus calcium, artefact control for SMM control-protein annotation, profiling panel (AID 1112).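 Further: score merges spot fluorescence with signal to noise from triplicate slides.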 Conditions: Cy5-CALM1 binding fluorescence, higher = more signal.
A short description of test [16]: probe aWnt5a binding to arrayed compounds – biochemical, biotinylated probe, 635/667 nm fluorescence, primary screen (AID 1113).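 Further: score merges 667 nm fluorescence intensity with signal-to-noise per printed feature.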 Conditions: small-molecule microarray, higher = more signal.
Test [17] can be described thus: probe aShh binding to arrayed compounds – biochemical, biotinylated probe, 635/667 nm fluorescence, primary screen (AID 1114).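 Further: probe is biotin-labelled aShh protein from a stem cell growth factor screen; measures binding of labelled protein to compounds printed on the slide; score merges feature fluorescence at 667 nm with signal-to-noise.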 The settings on record: small-molecule microarray, higher = more signal.
Test [18] is described as follows: probe aNog binding to arrayed compounds – biochemical, biotinylated probe, 635/667 nm fluorescence, primary screen (AID 1115).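 Further: probe is biotinylated aNog protein used at 0.15 µg/mL for 1 h at 4 C; z-score combines 667 nm fluorescence of each spot with its signal to noise.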 Conditions: small-molecule microarray, higher = more signal.
Test [19] deals with Torsin-1A-interacting protein 1 (Homo sapiens) (UniProt Q5JTV8). The experiment in a line: compound microarray binding of lysate hLAP1 – cell lysate, small-molecule microarray, COS7 lysate, 635/667 nm fluorescence, primary screen (AID 1116). The settings on record: 635 nm fluorescence, higher = more signal.
Chain of Torsin-1A-interacting protein 1 (Homo sapiens) (Q5JTV8 whole entry, looked up): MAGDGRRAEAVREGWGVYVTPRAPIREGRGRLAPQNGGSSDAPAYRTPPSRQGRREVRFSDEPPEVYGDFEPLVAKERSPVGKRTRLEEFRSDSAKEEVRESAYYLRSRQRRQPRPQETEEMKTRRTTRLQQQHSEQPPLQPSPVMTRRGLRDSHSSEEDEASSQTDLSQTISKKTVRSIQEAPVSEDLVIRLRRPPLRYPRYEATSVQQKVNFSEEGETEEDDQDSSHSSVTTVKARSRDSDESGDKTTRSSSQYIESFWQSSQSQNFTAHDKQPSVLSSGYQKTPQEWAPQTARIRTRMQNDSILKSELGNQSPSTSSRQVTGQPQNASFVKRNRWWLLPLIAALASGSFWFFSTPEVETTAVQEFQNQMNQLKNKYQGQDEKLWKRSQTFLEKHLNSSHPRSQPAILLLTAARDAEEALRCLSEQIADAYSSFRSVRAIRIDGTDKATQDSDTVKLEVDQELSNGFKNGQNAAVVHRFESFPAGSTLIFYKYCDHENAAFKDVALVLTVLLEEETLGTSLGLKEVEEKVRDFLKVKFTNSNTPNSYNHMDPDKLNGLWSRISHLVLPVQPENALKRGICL
For test [20], the target named is Alpha-bungarotoxin (Bungarus multicinctus) (UniProt P60615). In words: compounds binding labelled alpha-BTX control protein – biochemical, small-molecule microarray, Alexa647 label, 635/667 nm fluorescence, artefact control for SMM control protein annotation, profiling panel (AID 1117). Conditions: alpha-BTX-A647 binding fluorescence, higher = more signal.
Chain of Alpha-bungarotoxin (Bungarus multicinctus) (P60615 whole entry, looked up): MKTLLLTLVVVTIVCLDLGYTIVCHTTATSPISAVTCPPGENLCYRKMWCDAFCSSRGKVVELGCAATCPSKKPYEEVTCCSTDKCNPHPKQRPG

Active and inactive are the calls of the source.

Chain of Follistatin-related protein 3 (Homo sapiens) (O95633 whole entry, looked up): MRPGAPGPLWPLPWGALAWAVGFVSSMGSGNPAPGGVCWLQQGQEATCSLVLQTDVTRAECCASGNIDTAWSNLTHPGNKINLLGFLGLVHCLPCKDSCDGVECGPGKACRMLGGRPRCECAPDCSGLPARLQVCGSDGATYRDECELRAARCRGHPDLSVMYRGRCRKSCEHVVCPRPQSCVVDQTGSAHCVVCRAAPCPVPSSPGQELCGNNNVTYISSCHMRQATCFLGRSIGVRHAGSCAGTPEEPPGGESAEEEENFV
Chain of Epidermal growth factor receptor (Homo sapiens) (P00533 whole entry, looked up): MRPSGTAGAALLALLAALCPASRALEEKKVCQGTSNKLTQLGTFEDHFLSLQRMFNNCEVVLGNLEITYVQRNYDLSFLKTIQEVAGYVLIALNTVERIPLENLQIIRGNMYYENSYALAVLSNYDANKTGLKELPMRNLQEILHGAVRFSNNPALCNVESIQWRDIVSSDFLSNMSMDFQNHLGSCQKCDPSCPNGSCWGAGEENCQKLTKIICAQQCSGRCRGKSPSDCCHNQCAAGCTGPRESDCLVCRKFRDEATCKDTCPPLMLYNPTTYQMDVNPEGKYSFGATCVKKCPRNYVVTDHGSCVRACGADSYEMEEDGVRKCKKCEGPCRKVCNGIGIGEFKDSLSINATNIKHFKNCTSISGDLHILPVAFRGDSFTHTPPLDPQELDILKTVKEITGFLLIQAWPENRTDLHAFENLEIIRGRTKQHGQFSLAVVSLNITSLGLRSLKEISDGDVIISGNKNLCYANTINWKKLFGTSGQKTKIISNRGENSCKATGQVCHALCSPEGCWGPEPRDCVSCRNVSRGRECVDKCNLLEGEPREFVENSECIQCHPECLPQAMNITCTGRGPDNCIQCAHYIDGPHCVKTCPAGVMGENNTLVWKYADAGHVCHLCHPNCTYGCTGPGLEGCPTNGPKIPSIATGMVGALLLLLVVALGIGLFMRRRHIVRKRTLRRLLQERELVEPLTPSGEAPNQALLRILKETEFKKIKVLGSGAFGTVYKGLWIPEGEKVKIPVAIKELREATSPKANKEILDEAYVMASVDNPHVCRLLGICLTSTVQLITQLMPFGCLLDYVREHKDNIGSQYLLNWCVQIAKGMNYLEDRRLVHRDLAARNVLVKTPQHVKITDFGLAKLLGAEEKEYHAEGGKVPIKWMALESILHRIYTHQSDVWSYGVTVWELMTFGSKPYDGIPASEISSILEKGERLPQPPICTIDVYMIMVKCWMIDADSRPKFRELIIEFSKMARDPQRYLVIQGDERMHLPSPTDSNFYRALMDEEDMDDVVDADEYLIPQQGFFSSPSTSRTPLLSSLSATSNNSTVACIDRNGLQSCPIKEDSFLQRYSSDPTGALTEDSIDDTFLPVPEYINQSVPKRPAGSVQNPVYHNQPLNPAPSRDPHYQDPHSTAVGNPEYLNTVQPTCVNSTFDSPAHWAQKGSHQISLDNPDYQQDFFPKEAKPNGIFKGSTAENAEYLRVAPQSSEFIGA
Chain of Fibroblast growth factor 10 (Homo sapiens) (O15520 whole entry, looked up): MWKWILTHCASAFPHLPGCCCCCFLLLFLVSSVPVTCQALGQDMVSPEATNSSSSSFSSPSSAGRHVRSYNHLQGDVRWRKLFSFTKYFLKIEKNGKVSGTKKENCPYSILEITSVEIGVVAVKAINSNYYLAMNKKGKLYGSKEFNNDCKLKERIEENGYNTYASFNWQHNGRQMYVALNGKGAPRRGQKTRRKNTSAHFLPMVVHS

Regarding `C=CCc1cccc([C@@H]2[C@@H](C)CC[C@H]3C(=O)N4[C@H](c5cccc(CC=C)c5)[C@@H](C)CC[C@H]4C(=O)N23)c1`, the composite z-score in [1] is 0.725; in test [2], -0.0603; in [3], 0.175; in test [5] it was 0.756; in test [6], 0.365; in test [7], 0.654. Moreover, the composite z-score amounted to 0.831 in [8]; 0.666 in test [9]; 1.67 in [10]; 0.227 in test [11]; 1.09 in [13]; 0.254 in test [14]. For the same compound, the composite z-score in [15] is -0.831; in test [16], 0.0893; in [17], 0.0899; in [18], -0.216; in [19], 0.373; in [20] it was 1.88. Also, the z-score in test [4] was -1.34 (inactive); in [12], -3.5.

In the case of `[N-]=[N+]=NCc1ccccc1[C@H]1OC(c2ccc(OCCCO)cc2)=N[C@@]1(Cc1ccccc1N=[N+]=[N-])C(=O)NCc1ccccc1`, the composite z-score is 1.01 in test [1]; 1.09 in test [2]; 1.1 in [3]; 1.03 in test [5]; 1.04 in [6]; -0.296 in test [7]. Also, the composite z-score in test [8] is 0.62; in [9], -0.193; in test [10], 1.13; in [11], 0.716; in [13] it was -0.334; in test [14], 1.54. For the same compound, the composite z-score in test [15] worked out at 0.642; in test [16] it was 0.239; in test [17] it was 0.407; in test [18] it was 0.57; in test [19] it was 0.447; in test [20], 1.71. The figures for the z-score in [4] and in [12] were 0.672 (inactive) and -2.02, respectively.

With `COc1ccc(-c2ccccc2[C@@H]2N[C@H](C(=O)O)CC[C@H]2C)cc1`, the composite z-score is 0.0888 in [1]; -0.267 in [2]; -0.519 in [3]; 0.262 in test [5]; 0.387 in [6]; 0.418 in [7]. For the same compound, the composite z-score in test [8] was 0.336; in [9], 0.526; in test [10], 0.135; in test [11], 0.404; in [13], 0.594; in [14] it was -0.27. Moreover, the composite z-score in [15] was -0.699; in test [16], -0.0222; in [17], 0.138; in [18], 0.432; in test [19] it was 0.583; in [20], 0.288. In addition, the z-score in test [4] is -1.21 (inactive); in test [12] it was -0.388.

Regarding `[N-]=[N+]=NCc1ccccc1C[C@]1(C(N)=O)N=C(c2ccc(OCCCO)cc2)O[C@H]1c1ccccc1CN=[N+]=[N-]`, the composite z-score in test [1] is 1.49; in [2], 1.51; in test [3], 1.29; in test [5] it was 0.72; in test [6], 0.265; in test [7] it was -0.37. For the same compound, the composite z-score is 0.186 in test [8]; -0.9 in [9]; 1.41 in test [10]; 0.842 in test [11]; -0.854 in test [13]; 1.98 in test [14]. Also, the composite z-score in test [15] stood at 1.12; in test [16], 0.0286; in test [17], 0.84; in [18] it was 0.653; in [19], 1.32; in test [20], 1.56. Also, the values for the z-score in test [4] and in test [12] were -1.63 (inactive) and -2.34, respectively.

Regarding `COCCOC(=O)N1C(=O)[C@@]2(c3cc(C#CCNC(N)=O)ccc31)[C@H](C(=O)N1CCCCCCC1)[C@H]1C(=O)O[C@H](c3ccccc3)[C@H](c3ccccc3)N1[C@@H]2c1ccccc1OCCO`, the composite z-score in test [1] is 0.733; in test [2] it was 1.46; in test [3] it was 0.734; in test [5], 0.718; in test [6] it was 0.205; in test [7], 0.79. Moreover, the composite z-score in test [8] was found to be 1.22; in test [9], 0.485; in test [10], 1.33; in test [11], 1.32; in [13] it was 1.09; in test [14], 0.886. The composite z-score was 0.632 in test [15]; 0.193 in test [16]; 0.46 in [17]; 0.878 in test [18]; 0.845 in test [19]; 0.48 in test [20]. Besides, the z-score was -0.12 (inactive) in test [4] and -2.1 in [12].

As for `CCOC(=O)C1=C[C@@H](c2ccccc2)N(S(=O)(=O)c2ccc(C)cc2)[C@H]1c1ccc(F)cc1`, the composite z-score stood at 0.873 in [1]; 0.362 in test [2]; 0.573 in test [3]; 0.635 in test [5]; 1.29 in test [6]; 0.158 in test [7]. For the same compound, the composite z-score in test [8] stood at 1.04; in test [9] it was 0.675; in test [10] it was 0.589; in test [11], 0.431; in test [13] it was 0.446; in test [14], 0.37. In addition, the composite z-score in test [15] is 0.342; in [16], -0.0718; in [17], 0.0929; in test [18], 0.862; in test [19], 0.904; in [20] it was 1.27. The z-score in [4] is -0.162 (inactive); in [12], -1.97.
